# Experimental data as given in PubChem BioAssay AID493191 (Broad Institute, 2011).
# Among all 1,300 compounds or so, about 330 (25%) were called active. The rule behind the calls is not given here. The list is a sample of the results. Measured potencies and affinities stand elsewhere.
# Assay: growth inhibition of MALME3 cells – cell-based, CellTiter-Glo, cherry-picked, orthogonal assay for MITF inhibitor project, dose response (AID 493191)
# Conditions: MALME3 melanoma viability, CellTiter-Glo luminescence, 24 h; series mostly up to 35 µM
row,SMILES,outcome
1,CC(/C=N/NC(=O)c1cc(-c2ccncc2)nc2ccccc12)=C\c1ccco1,inactive
2,O=C(CCC1CCCN(C(=O)c2cc3ccccc3o2)C1)NCc1ccc(F)c(F)c1 (stereo not given),inactive
3,COC(=O)[C@@H](C)NC(=O)c1ccc2oc(CCc3ccccc3)nc2c1,inactive
4,COC(=O)[C@@H]1C[C@]2(OC(=O)c3ccccc3)C=CC(=O)C[C@@H]2N1C(=O)OCc1ccccc1,inactive
5,O=C1CN(c2ccccc2)C(=S)N1C(=O)c1ccccc1,inactive
6,Cc1cc(C(=O)COc2cccnc2[N+](=O)[O-])c(C)n1-c1ccccc1,inactive
7,Cc1cc(-n2c(C)cc(C(=O)CCl)c2C)no1,inactive
8,Cc1cc(C(=O)CCl)c(C)n1CCc1ccc(F)cc1,inactive
9,COc1ccc2oc3ccc(OC)cc3c(=O)c2c1,inactive
10,COC(=O)c1ccc(-n2c(C)cc(C(=O)CCl)c2C)cc1,inactive
11,CC(C)(C)c1ccc(-c2noc(CCC(=O)NCC3CCCO3)n2)cc1 (stereo not given),inactive
12,Cc1cc(NCCCn2ccnc2)n2ncc(-c3ccccc3)c2n1,inactive
13,O=C(NCc1ccco1)c1ccc(COCC(F)(F)F)cc1,inactive
14,COc1ccc(S(=O)(=O)Nc2ccc(O)c3ccccc23)cc1,inactive
15,O=[N+]([O-])c1ccccc1OCCOc1ccccc1[N+](=O)[O-],inactive
16,CCOC(=O)c1sc(NC(=O)Nc2ccc(Cl)cc2)nc1C,inactive
17,CCOC(=O)CSc1nc2cc(OCC)ccc2cc1C#N,inactive
18,CCOc1ccc(/C=C2\SC(=S)N(CCC(=O)O)C2=O)cc1,inactive
19,CCOC(=O)CSC1=NC(=O)/C(=C\c2ccc(OC(C)=O)cc2)S1,inactive
20,COc1ccc(CNC(=O)CN2C(=O)C3C4C=CC(C4)C3C2=O)cc1 (stereo not given),inactive
21,CC(C)(C)c1ccc(-c2cc(N)n[nH]2)cc1,inactive
22,COCCn1c(C)cc(C(=O)CSc2nnc(C)s2)c1C,inactive

row,SMILES,outcome
1,O=C(CCl)N1c2ccccc2CCc2ccccc21,inactive
2,COc1ccc(CCC(=O)N2CCc3ccccc32)cc1,inactive
3,CC(=O)c1sc(N/N=C\c2ccc(N(C)C)cc2)nc1C,inactive
4,COc1cccc(C(=O)Nc2ccc3c(cc2=O)[C@@H](NC(C)=O)CCc2cc(OC)c(OC)c(OC)c2-3)c1,inactive
5,O=C1c2ccccc2C(=O)N1CCOc1ccccc1,inactive
6,Cc1nc2ccccn2c1C(=O)/C=C/c1cccc([N+](=O)[O-])c1,inactive
7,O=C(/C=C/c1cccc([N+](=O)[O-])c1)n1cnc2ccccc21,inactive
8,CCOC(=O)C(=Cc1ccc(-n2ccnc2)cc1)C(=O)OCC,inactive
9,CC(=O)c1ccc(Sc2nnnn2-c2ccccc2)c([N+](=O)[O-])c1,inactive
10,Cc1ccc(-n2ncc3c(SCC(N)=O)ncnc32)cc1C,inactive
11,CCOc1ccc2cc(C#N)c(SCC(=O)OC)nc2c1,inactive
12,Cc1cc(C)cc(NS(=O)(=O)c2ccc3c(c2)c(=O)n(C)c(=O)n3C)c1,inactive
13,N#Cc1cnn2cc(CCN3CCOCC3)c(-c3ccc(F)cc3)nc12,inactive
14,O=C(Cn1nnc(-c2ccccc2Cl)n1)N1CCCCC1,inactive
15,O=C(CCCc1ccccc1)N1CCN(C2CCCCC2)CC1,inactive
16,Cc1cc(Cl)ccc1OCCCC(=O)N1CCOCC1,inactive
17,Cc1ccc(C(=O)c2cccc(N)c2)cc1C,inactive
18,CC(C)(C)c1ccc(C(=O)N2CCCCCC2=O)cc1,inactive
19,O=C(CSCc1c(F)cccc1F)Nc1ccccc1,inactive
20,CC(C)(C)OC(=O)N1CCN(C(=O)c2nc[nH]c2C(=O)N2CCN(c3ccccc3)CC2)CC1,inactive
21,Cc1ccsc1C(=O)OCC(=O)Nc1sccc1C(N)=O,inactive
22,CCCCC(=O)N/C(N)=N/c1nc2ccccc2o1,inactive

row,SMILES,outcome
1,Cc1c(Cl)c([N+](=O)[O-])nn1Cc1ccc(C(=O)N/N=C\c2cc(Cl)ccc2O)o1,inactive
2,O=C(c1ccc([N+](=O)[O-])s1)N1CCN(c2ccccn2)CC1,inactive
3,O=C(N/N=C/c1ccccn1)c1cc([N+](=O)[O-])cc([N+](=O)[O-])c1,inactive
4,O=C(O)c1cc2ccccc2c(N=Nc2cccnc2)c1O,inactive
5,CN(C)S(=O)(=O)c1cccc(NC(=O)CSc2nc3c(cc2C#N)C(=O)CC(C)(C)C3)c1,inactive
6,O=C(c1nnsc1S(=O)(=O)c1ccc(Cl)cc1)N1CCOCC1,inactive
7,Nc1ccc(-c2nc3ccc(C(=O)O)cc3s2)cc1,inactive
8,OCC1CCCC(n2cnc3c(=S)nc[nH]c32)O1 (stereo not given),inactive
9,CCCC1=Nc2cc(C(=O)NCCN3CCCC3)ccc2Sc2ccccc21,inactive
10,CCN1CCN(CCCNC(=O)c2ccc3c(Cl)c4c(nc3c2)CCCC4)CC1,inactive
11,COc1cccc(/C=C2/Sc3ccc(C(=O)NCCN4CCCC4)cc3NC2=O)c1,inactive
12,CCN1CCCC1CNC(=O)c1ccc2c(c1)NC(=O)/C(=C\c1ccc(OC)c(OC)c1)S2 (stereo not given),inactive
13,Cc1cccc(/C=C2/Sc3ccc(C(=O)NCCN4CCCC4)cc3NC2=O)c1,inactive
14,CCNc1nc(N)c(C(=O)c2ccc(Cl)s2)s1,inactive
15,CSc1nc(N)n2nc(-c3ccc(Cl)cc3)cc2n1,inactive
16,CC(C)CC(=O)/C=C/n1c(=S)oc2ccccc21,inactive
17,CN(c1cccc(NC(=O)COc2ccc(Cl)cc2Cl)c1)S(C)(=O)=O,inactive
18,O=C(CC(=O)c1ccccc1)Nc1ccccn1,inactive
19,CC(=O)Nc1cccc2c1Cc1ccccc1-2,inactive
20,CC(=O)Nc1ccc(S(=O)(=O)N2CCn3cccc3C2C)cc1 (stereo not given),inactive
21,c1ccc(-c2cn3nc4c(nc3n2)CCCC4)cc1,inactive
22,O=S1(=O)CCC(NC(=S)SCc2ccccc2Br)C1 (stereo not given),inactive

row,SMILES,outcome
1,COc1cccc(-c2nnc3sc(-c4cccs4)nn23)c1,inactive
2,COCC(C)Nc1ncnc2c1cnn2-c1ccc(Cl)cc1 (stereo not given),inactive
3,Nc1ccccc1SC1CC(=O)N(c2ccc3c(c2)OCCO3)C1=O (stereo not given),inactive
4,Cc1ccc2nc(NC(=O)c3ccc(Br)o3)sc2c1,inactive
5,COC(=O)CSC1=C(C#N)C(=O)NC(c2ccccc2)S1 (stereo not given),inactive
6,Cc1ccc(OCCNCc2ccccc2)c(C)c1,inactive
7,CC(C)(C)c1ccc(OCCn2ccccc2=O)cc1,inactive
8,NC(=O)c1cc([N+](=O)[O-])ccc1NCc1ccc(N)cc1,inactive
9,Cc1ccc2nc3cc([N+](=O)[O-])cc([N+](=O)[O-])c3cc2c1,inactive
10,CC(=O)N/C(N)=N/c1nc2cc(C)ccc2o1,inactive
11,CCn1nccc1C(=O)Nc1ccc(C)c(C)c1,inactive
12,Cc1ccc(NC(=O)c2cnc3ccccc3n2)cc1C,inactive
13,CC(C)=CCc1c(O)ccc2c1OC(c1ccc(O)c(O)c1)CC2=O (stereo not given),inactive
14,Cc1c(OCC(=O)NC2CC(C)(C)NC(C)(C)C2)ccc2c1oc(=O)c1ccccc12,inactive
15,COc1cc(SC)ccc1C(=O)NCCOc1ccccc1Cl,inactive
16,CC1CCN(CC2C(=O)O[C@@H]3C[C@@]4(C)CCC[C@H](C)C4=C[C@H]23)CC(C)(C)C1 (stereo not given in full),inactive
17,CCOc1ccccc1NC(=O)C(=O)N/N=C/c1cc(Br)ccc1O,inactive
18,COc1ccc(C(=O)N/N=C/c2cc(Br)ccc2O)cc1OC,inactive
19,COc1ccc(CCn2c(=S)[nH]c3cc(C(=O)NCc4ccco4)ccc3c2=O)cc1OC,inactive
